OPRM1-OPRD1 inv: inverse agonist of human OPRM1-OPRD1 heterodimerization; P35372+P41143; cell-based MOR-DOR heterodimer luminescence, inverse agonism; inhibition, % at 9.3 µM; hit rate 0.21% among 340,000; AID 504357; in the data active means inhibition above about 22%, passing the limit was not always enough
Target sequence (P35372 whole entry, looked up): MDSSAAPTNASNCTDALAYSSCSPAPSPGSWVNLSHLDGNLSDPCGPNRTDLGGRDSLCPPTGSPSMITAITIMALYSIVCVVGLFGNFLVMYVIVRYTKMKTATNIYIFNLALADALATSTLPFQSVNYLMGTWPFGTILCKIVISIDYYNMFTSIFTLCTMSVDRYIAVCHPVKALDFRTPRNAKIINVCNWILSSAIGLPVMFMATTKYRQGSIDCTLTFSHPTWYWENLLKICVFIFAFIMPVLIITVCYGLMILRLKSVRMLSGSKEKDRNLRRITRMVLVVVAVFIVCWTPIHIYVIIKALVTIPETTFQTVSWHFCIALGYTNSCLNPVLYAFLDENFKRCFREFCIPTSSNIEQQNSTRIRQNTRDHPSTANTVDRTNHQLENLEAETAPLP
Target sequence (P41143 whole entry, looked up): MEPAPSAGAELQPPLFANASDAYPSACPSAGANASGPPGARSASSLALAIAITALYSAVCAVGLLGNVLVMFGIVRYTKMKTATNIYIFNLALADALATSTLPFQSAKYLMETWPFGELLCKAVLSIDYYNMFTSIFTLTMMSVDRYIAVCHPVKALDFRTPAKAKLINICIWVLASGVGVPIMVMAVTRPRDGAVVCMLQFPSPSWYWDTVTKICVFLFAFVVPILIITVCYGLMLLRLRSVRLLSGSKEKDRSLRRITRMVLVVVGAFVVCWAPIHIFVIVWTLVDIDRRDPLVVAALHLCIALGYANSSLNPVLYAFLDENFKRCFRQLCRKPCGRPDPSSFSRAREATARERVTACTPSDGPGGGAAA
HTR5A inv ctr: inverse agonist of human HTR5A in OPRM1-OPRD1 counter-screen. P47898. inhibition, % at 9.3 µM. HTR5A cell line, luminescence, inverse agonism. AID 504634. hit rate 0.083% among 340,000; in the data active means inhibition mostly above about 23%, no sharp cut-off; inactive means mostly below about 18%
OPRM1-OPRD1 ag: OPRM1-OPRD1 heterodimerization agonism; hit rate 0.3% among 340,000; activation, % at 9.3 µM; AID 504326; cells, luminescence
HTR5A ag ctr: counter-screen for OPRM1-OPRD1 agonists: human HTR5A agonism; hit rate 0.61% among 340,000; activation, % at 9.3 µM; HTR5A agonist assay, luminescence, cell-based; P47898; AID 504692; in the data active means activation mostly above about 9.5%, no sharp cut-off; inactive means mostly below about 7.6%
OPRM1-D1 ag cf: OPRM1-OPRD1 heterodimer agonism, confirmation. shares compounds with OPRM1-OPRD1 ag. cells, MOR-DOR heterodimerization, luminescence complementation. activation, % at 9.3 µM. hit rate 45% among 830
HTR5A ag ctr2: HTR5A agonism, opioid heterodimer counter-screen. hit rate 8% among 830. shares compounds with OPRM1-OPRD1 ag. activation, % at 9.3 µM. HTR5A agonist counterscreen, cell luminescence. AID 504905; in the data active means activation above about 17%
A number is an active result; . = inactive; / = no result shown. This is a sample that favours compounds with a hit; in the whole collection about 1.1% have one here. Unless noted, no stated cut-off is given here; in the data, active means activation above about 18%; inactive means the rest.

SMILES | OPRM1-OPRD1 inv | HTR5A inv ctr | OPRM1-OPRD1 ag | HTR5A ag ctr | OPRM1-D1 ag cf | HTR5A ag ctr2
COc1cc(C(=O)NCC(c2cccs2)N(C)C)cc(Cl)c1OC(C)C (stereo not drawn) | . | . | 48 | . | . | .
CCOC(=O)c1nnc(-c2ccccc2)nc1Oc1ccc(Cl)cc1 | . | . | . | . | / | /
Cc1ccc(C(O)C(=O)c2ccco2)cc1 (stereo not drawn) | . | . | . | . | / | /
OC(CNC1CCCc2ccccc21)COc1ccc2ccccc2c1 (stereo not drawn) | . | . | 42 | . | 31 | .
CC(=O)NC1=NC(=O)/C(=C/c2cc(C)n(-c3ccc(NC(C)=O)cc3)c2C)S1 | . | . | 60 | . | . | .
COc1ccc(C(CNC(=O)c2ccc(S(=O)(=O)N(C)C)cc2)N(C)C)cc1 (stereo not drawn) | . | . | 95.3 | . | 104.8 | .
Cc1ccc(-n2cccn2)c(CN2CCC(CO)(CCc3ccccc3)CC2)c1 | . | . | 29.1 | . | . | .
C#CC(=O)N(c1ccc(OC)c(OC)c1)C(C(=O)NC1CCCC1)c1cccs1 (stereo not drawn) | . | . | 39 | . | 19 | 21
CN1CCN(c2ccc(NC(=O)c3ccc(-c4ccc(Cl)cc4)o3)cc2)CC1 | . | . | 305.8 | . | 19.5 | .
CCOCCc1nnc(NC(=O)c2cc(OC)c(OC)cc2[N+](=O)[O-])s1 | . | . | . | . | / | /
O=C(C1=NN[C@@H]2C(=O)N(c3ccccc3C(F)(F)F)C(=O)[C@H]12)C(c1ccccc1)c1ccccc1 | . | . | . | . | / | /
CCc1nn(CC(=O)NC(C)CCc2ccccc2)c(=O)c2cc3occc3n12 (stereo not drawn) | . | . | . | . | / | /
COc1ccccc1NS(=O)(=O)c1cccc(C(=O)NC2CCN(Cc3ccccc3)CC2)c1 | . | . | 20 | . | . | .
CCCCn1c(N)c(N(CCOC)C(=O)C(C)N2C(=O)c3ccccc3C2=O)c(=O)[nH]c1=O (stereo not drawn) | . | . | . | . | / | /
FC(F)(F)c1cc(Oc2ccccc2)nc(-c2ccccn2)n1 | . | . | . | . | / | /
CCc1cccc(CC)c1NC(=S)NCC(c1cccnc1)N(C)C (stereo not drawn) | . | . | 150 | . | . | .
Fc1ccc(CSc2ncnc3nc[nH]c23)cc1 | . | . | . | . | / | /
CN1C2C=C(N(CCc3ccccc3)C(=O)c3ccc(Cl)cc3)CC1CC2 (stereo not drawn) | . | . | 73.4 | . | 88.9 | .
Oc1ccc(/C=N/Nc2nc(-c3ccc(Cl)cc3)cc(C(F)(F)F)n2)cc1 | . | . | 24 | . | . | .
CC(=O)Cc1cc(O)c2ccccc2c1OC(=O)c1ccc(Br)cc1 | . | . | 20 | . | . | .
N#CC(C#N)=C1C=CC=CN1/C(=C\c1ccco1)C(=O)c1ccc(-c2ccccc2)cc1 | . | . | . | . | / | /
COc1ccc2c(c1)C=C(CN1CCC(CO)(CCc3ccccc3)CC1)CO2 | . | . | 35.9 | . | 53.8 | .
CCCn1ncc(CN2CCC(n3nccc3NC(=O)CCc3ccccc3)CC2)c1C | . | . | 222.8 | . | . | .
Cc1cc(/C=C2\SC(=S)N(C)C2=O)c(C)n1-c1ccccc1O | . | . | . | . | / | /
COC(=O)C1=C(C)N(Cc2ccccc2)C(=NCc2cccc(C(F)(F)F)c2)N[C@H]1c1cccc(C(F)(F)F)c1 | . | . | 45 | . | . | .
SMILES | OPRM1-OPRD1 inv | HTR5A inv ctr | OPRM1-OPRD1 ag | HTR5A ag ctr | OPRM1-D1 ag cf | HTR5A ag ctr2
CC(C)(C)n1nc2c(c1NC(=O)Cc1cccc3ccccc13)CS(=O)(=O)C2 | . | . | . | . | / | /
Cc1noc(C)c1S(=O)(=O)N(CC(=O)O)c1ccc2c(c1)OCO2 | . | . | . | . | / | /
COc1ccc(CNC(=O)c2nc(S(=O)(=O)Cc3ccccc3)ncc2Cl)cc1 | . | . | . | . | / | /
NC(N)=NC(=O)c1nc(Cl)c(N)nc1N | . | . | . | . | / | /
O=C(CCS(=O)(=O)c1ccccc1)NCCS(=O)(=O)c1ccccc1 | . | . | . | . | / | /
Cc1ccc(C)c(-n2cc(CNCCc3cnccn3)c(-c3ccccc3)n2)c1 | . | . | 53.9 | . | 78.9 | .
CCn1c(SCC(=O)NNC(=O)c2ccc(C)cc2)nnc1-c1ccncc1 | . | . | . | . | / | /
O=C(OCC(=O)N1CCCCC1)c1c[nH]c2ccccc12 | . | . | . | . | / | /
O=C(C=P(c1ccccc1)(c1ccccc1)c1ccccc1)c1ccccc1-c1ccccc1C(=O)C=P(c1ccccc1)(c1ccccc1)c1ccccc1 | . | . | 55 | . | 54 | .
O=C(COC(=O)c1cc(Cl)ccc1O)Nc1ccccc1C(=O)NC1CC1 | . | . | . | . | / | /
COc1ccc2c(Cl)c(-c3nnc(SCC(=O)c4ccccc4)n3C)sc2c1 | . | . | 325.0 | . | 371.6 | .
CC(=O)c1cccc(NC(=O)CN2C(=O)NC(C)(c3ccc4c(c3)OCCCO4)C2=O)c1 (stereo not drawn) | . | . | . | . | / | /
Cc1cc(NC(=O)c2cc(-c3ccccn3)nc3ccc(Br)cc23)no1 | . | . | . | . | / | /
Cc1ccccc1NC(=S)NCC(c1cccnc1)N(C)C (stereo not drawn) | . | . | 216 | . | 211 | .
Nc1cccc2nsnc12 | . | . | . | . | / | /
COCc1c(C(=O)N/N=C/c2cccc3ccccc23)nnn1-c1nonc1N | . | . | 27 | . | . | .
CCOC(=O)CNC(=O)CSc1nc(Cc2cccs2)nc2ccccc12 | . | . | . | . | / | /
N#Cc1cccnc1Nc1ccc(Cl)cc1 | . | . | . | . | / | /
Cc1cccc(-c2n[nH]c(S(C)(=O)=O)c2C#N)c1 | . | . | . | . | / | /
COc1ccc(C(CNc2nc(-c3cccnc3)nc3ccccc23)N(C)C)cc1 (stereo not drawn) | . | . | 160 | . | . | .
O=C(C[C@@H]1C/C=C/CC[C@@H](Cc2ccc(F)cc2)C(=O)OCCNC1=O)N[C@H](CO)Cc1ccccc1 | . | . | . | . | / | /
COc1ccc(C(=O)NCc2nnc(SCC(=O)Nc3cccc(C(F)(F)F)c3)o2)cc1OC | . | . | . | . | / | /
O=C(Nc1ccccc1)c1ccc(NC2CCCCC2)c(S(=O)(=O)N2CCOCC2)c1 | . | . | 37 | . | 43 | .
O=C(CCNC(=O)c1ccco1)Nc1ccc(Cl)cc1 | . | . | . | . | / | /
COc1cccc(N(C(=O)c2snc(C(N)=O)c2N)C(C(=O)NCC2CCCO2)c2cccs2)c1 (stereo not drawn) | . | . | . | . | / | /
O=C(NCc1ccco1)c1cc2n(n1)C(C(F)(F)F)CC(c1ccc(Br)cc1)N2 (stereo not drawn) | . | . | 19.2 | . | . | .
C[C@H]1O[C@@H](O[C@H]2[C@@H](O)C[C@H](O[C@H]3[C@@H](O)C[C@H](O[C@H]4CC[C@@]5(C)[C@H](CC[C@@H]6[C@@H]5C[C@@H](O)[C@]5(C)[C@@H](C7=CC(=O)OC7)CC[C@]65O)C4)O[C@@H]3C)O[C@@H]2C)C[C@H](O)[C@@H]1O | . | . | 64.9 | . | . | 104.6
CSCCCNC(=O)c1ccc(OC2CCN(CCc3ccccc3)CC2)cc1 | . | . | 21.8 | . | 32.3 | .
Cc1ccc2nc(/C(C#N)=C\c3ccc(N4CCOCC4)o3)[nH]c2c1 | . | . | . | . | / | /
Cc1ccc(-c2nnn(CC(=O)Nc3ccc(S(=O)(=O)N4CCC(C)CC4)cc3)n2)cc1 | . | . | 47 | 15 | 26 | .
